These results are taken from PubChem BioAssay (NCI).

SMILES strings stand for the structures. This is part of a sample that, as a whole, favours compounds with a hit. Of some 83,000 tested, about 20% had one in any assay.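 Testing used 96-well plates and a 48-hour single-concentration exposure. Example: -40 means 40% of the starting cells died.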 Unmarked numbers belong to inactive results. The source made the active and inactive calls.

The assay concerns KM12 colon. As to the kind of experiment: NCI-60 one-dose screen, 48 h (100 = growth as untreated, 0 = no growth, -100 = all killed). Conditions: 10 µM. Here is the method:
Growth inhibition of the KM12 human tumor cell line is measured as a screen for anti-cancer activity. Cells are grown in 96 well plates and exposed to the test compound for 48 hours. Compounds are tested at a single concentration, which is 10^-5 M for most compounds. The reported endpoint is percent growth (GI% or GIPRCNT), where numbers from 0 - 100% represent growth inhibition, and numbers from -100% - 0 represent cell death. For example, a value of 40 represents 60% growth inhibition. A value of 0 means no net growth occurred over the course of the experiment. A value of -40 indicates 40% of cells at the beginning of the experiment died by the end of the experiment. A value of -100 means all cells are dead at the end of the experiment.
NCI-60 Human Tumor Cell Lines Screen was performed using the standard one-dose NCI protocol, which is described in more detail at https://dtp.cancer.gov/discovery_development/nci-60/default.htm.
Compounds with GIPRCNT values below 10 were considered active. Activity score was based on GIPRCNT using the following formula: […]
Score is 0 for GIPRCNT values of 100 or above, 50 for GIPRCNT values of 0, and 100 for GIPRCNT values of -100.
For the compound `O=C(/C=C/c1ccc(Cl)cc1)c1nc2ccccc2n1Cc1ccc(Br)cc1`, the growth was 67.6%.
As for `O=C(/C=C/c1ccccc1)c1nc2ccccc2n1Cc1ccc(Br)cc1`, the growth was -32.5% (active).
As for `COc1cc2cc(C(=O)N3C[C@@H](CCl)c4c3cc(OC(=O)N3CCN(C(=O)CCC(=O)N5CCN(C)CC5)[C@@H]5CSSC[C@@H]53)c3ccccc43)[nH]c2c(OC)c1OC`, the figure is -74.6% (active); as for `COc1ccc(/C=C/C(=O)c2nc3ccccc3n2Cc2ccc(Br)cc2)cc1`, 61.5%; as for `COc1cc(OC)c(S(=O)(=O)N(CCCl)CCCl)cc1C(=O)/C=C/c1ccc(C)cc1`, 81.1%.
For `CC12OOC(C)(OO1)C2CCC(=O)NCCNc1ccnc2cc(Cl)ccc12` (stereo not given) the value was 101%; for `O=C(/C=C/c1ccc(Br)cc1)c1nc2ccccc2n1Cc1ccc(Br)cc1`, 22.5%; for `Cc1c2oc3c(C)ccc(C(=O)N[C@@H]4C(=O)N[C@H](C(C)C)C(=O)N5CCC[C@H]5C(=O)N(C)CC(=O)N(C)[C@@H](C(C)C)C(=O)OC4C)c3nc-2c(C(=O)N[C@@H]2C(=O)N[C@H](C(C)C)C(=O)N3CC(=O)C[C@H]3C(=O)N(C)CC(=O)N(C)[C@@H](C(C)C)C(=O)OC2C)c(N)c1=O` (stereo not given in full), 2.23% (active).
Turning to `O=C(/C=C/c1cccc(Br)c1)c1nc2ccccc2n1Cc1ccc(Br)cc1`, the growth is 6.51% (active).
As for `COC(=O)C[C@](O)(CCC(C)C)C(=O)O[C@@H]1C(OC)=C[C@]23CCCN2CCc2cc4c(cc2[C@H]13)OCO4`, the figure is -20.8% (active); as for `CC1=C(CCC=O)C2=C(C)C3(CC3)[C@@](C)(O)C(=O)C2=C1`, -72.9% (active).
With `CC(C)N=C([Se])NC(=O)c1cccs1`, the growth was 16.7%.
For the compound `CCC[Se]C(=O)c1ccc(C(=O)[Se]CCC)s1`, the growth is 5.4% (active).
As to `C[C@H]1[C@H](OC(=O)CCC(=O)N(CCCc2cn(-c3ccc(C#N)cc3)nn2)CCNc2ccnc3cc(Cl)ccc23)O[C@@H]2OC3(C)CC[C@H]4[C@H](C)CC[C@@H]1[C@@]24OO3`, the growth is 31.4%.
As for `C#CC[Se]C(=O)c1ccc(C(=O)[Se]CC#C)s1`, the figure is 42.8%; as for `COc1ccc(OC)c(/C=C/C(=O)c2nc3ccccc3n2Cc2ccc(F)cc2)c1`, -20.9% (active); as for `C=CC[Se]C(=O)c1cncc(C(=O)[Se]CC=C)c1`, -73.1% (active).
As for `CC1=C2C(=C[C@@](C)(COP(=O)(Oc3ccccc3)Oc3ccccc3)[C@@H]2O)C(=O)[C@@](C)(O)C12CC2`, the figure is -29.3% (active); as for `CC1=C(COCCOC(=O)c2ccc(S(=O)(=O)F)cc2)C2=C(C)C3(CC3)[C@@](C)(O)C(=O)C2=C1`, 29.6%.
For `COP(=O)(CC(F)(F)C(F)(F)F)OC` the value was 94.6%; for `O=C(NC([Se])=NC1CCCCC1)c1ccc2c(c1)OCO2`, 32.4%; for `O=C(NC([Se])=NC1CCCCC1)c1ccccc1`, 35.5%.
Regarding `C[C@H]1[C@@H](CC(=O)N[C@@H](Cc2coc3ccccc23)B(O)O)O[C@@H]2OC3(C)CC[C@H]4[C@H](C)CC[C@@H]1[C@@]24OO3`, the growth is -20.4% (active).
`O=C(NCCCCC(c1ccc(F)cc1)c1ccc(F)cc1)Nc1ccc([N+](=O)[O-])c(C(F)(F)F)c1`: the growth was 2.48% (active).
As for `CC[C@]12C=CCN3CC[C@@]4(c5ccc(OC)cc5N(C)[C@H]4[C@@](O)(C(=O)OC)[C@@H]1OC(=O)CCCC[P+](c1ccc(C)cc1)(c1ccc(C)cc1)c1ccc(C)cc1)[C@@H]32`, the growth was -73.6% (active).
As for `C[C@H]1[C@H](OC(=O)CCC(=O)N(CCCc2cn(-c3ccc([N+](=O)[O-])cc3)nn2)CCNc2ccnc3cc(Cl)ccc23)O[C@@H]2OC3(C)CC[C@H]4[C@H](C)CC[C@@H]1[C@@]24OO3`, the figure is 33.6%; as for `N#C[Se]CC(=O)Nc1cccc(C(F)(F)F)c1`, 41.5%.
For `C[C@H]1[C@H](OC(=O)CCC(=O)N(CCCc2cn(-c3ccc(CN4CCOCC4)cc3)nn2)CCNc2ccnc3cc(Cl)ccc23)O[C@@H]2OC3(C)CC[C@H]4[C@H](C)CC[C@@H]1[C@@]24OO3` the value was 24.7%; for `CC[C@]12C=CCN3CC[C@@]4(c5ccc(OC)cc5N(C)[C@H]4[C@@](O)(C(=O)OC)[C@@H]1OC(=O)CCC[P+](c1ccc(C)cc1)(c1ccc(C)cc1)c1ccc(C)cc1)[C@@H]32`, -76.1% (active); for `C#CC[Se]C(=O)c1ccc2n[se]nc2c1`, 95.2%.
As for `C[C@H]1[C@H](OC(=O)CCC(=O)Nc2cnccn2)O[C@@H]2OC3(C)CC[C@H]4[C@H](C)CC[C@@H]1[C@@]24OO3`, the growth is 22.3%.
As for `CC[C@]12C=CCN3CC[C@@]4(c5ccc(OC)cc5N(C)[C@H]4[C@@](O)(C(=O)OC)[C@@H]1OC(=O)CCC[P+](C1CCCCC1)(C1CCCCC1)C1CCCCC1)[C@@H]32`, the figure is -63.4% (active).
Take `CC12CCC3(CCC(=O)NCCCNc4ccnc5cc(Cl)ccc45)[C@@](C)(OO[C@]3(C)O1)O2`: the growth was 9.24% (active).
For `C[C@H]1[C@@H](Oc2ccc(-c3cn(-c4ccnc5cc(Cl)ccc45)nn3)cc2)O[C@@H]2OC3(C)CC[C@H]4[C@H](C)CC[C@@H]1[C@@]24OO3` the value was 25.6%; for `CC[C@]12C=CCN3CC[C@@]4(c5ccc(OC)cc5N(C)[C@H]4[C@@](O)(C(=O)OC)[C@@H]1OC(=O)CCCC[P+](c1ccc(OC)cc1)(c1ccc(OC)cc1)c1ccc(OC)cc1)[C@@H]32`, -68.8% (active); for `O=C(/C=C/c1cccc(Br)c1)c1nc2ccccc2n1Cc1ccc(F)cc1`, 41.4%.
As for `COCCOCCOCCOc1ccc(-n2cc(-c3ccc(O[C@H]4O[C@@H]5OC6(C)CC[C@H]7[C@H](C)CC[C@@H]([C@H]4C)[C@@]57OO6)cc3)nn2)cc1`, the figure is 31.6%.
For `C=CCN=C([Se])NC(=O)c1ccc2c(c1)OCO2` the value was 41.1%.
In the case of `O=C(/C=C/c1ccco1)c1nc2ccccc2n1Cc1ccc(Br)cc1`, the growth is 20.7%.
As for `CC1=C(C=O)C2=C(C)C3(CC3)[C@@](C)(O)C(=O)C2=C1`, the figure is 16.3%.
